Experimental findings from article PMC4336329 (PLoS ONE, 2015) are described below.

Molecules are shown by their SMILES. The whole screen tested about 310,000 compounds, of which about 14,000 (4.5%) showed an effect of 50% or more. Effects have a minus sign here. This is one part of a sample in which strong results are shown more often than they occur.
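Note: peak tail current of the secondary pulse compared with the same well before compound.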

Sequence of human ether-à-go-go-related gene (hERG) potassium channel (Q12809 whole entry, looked up): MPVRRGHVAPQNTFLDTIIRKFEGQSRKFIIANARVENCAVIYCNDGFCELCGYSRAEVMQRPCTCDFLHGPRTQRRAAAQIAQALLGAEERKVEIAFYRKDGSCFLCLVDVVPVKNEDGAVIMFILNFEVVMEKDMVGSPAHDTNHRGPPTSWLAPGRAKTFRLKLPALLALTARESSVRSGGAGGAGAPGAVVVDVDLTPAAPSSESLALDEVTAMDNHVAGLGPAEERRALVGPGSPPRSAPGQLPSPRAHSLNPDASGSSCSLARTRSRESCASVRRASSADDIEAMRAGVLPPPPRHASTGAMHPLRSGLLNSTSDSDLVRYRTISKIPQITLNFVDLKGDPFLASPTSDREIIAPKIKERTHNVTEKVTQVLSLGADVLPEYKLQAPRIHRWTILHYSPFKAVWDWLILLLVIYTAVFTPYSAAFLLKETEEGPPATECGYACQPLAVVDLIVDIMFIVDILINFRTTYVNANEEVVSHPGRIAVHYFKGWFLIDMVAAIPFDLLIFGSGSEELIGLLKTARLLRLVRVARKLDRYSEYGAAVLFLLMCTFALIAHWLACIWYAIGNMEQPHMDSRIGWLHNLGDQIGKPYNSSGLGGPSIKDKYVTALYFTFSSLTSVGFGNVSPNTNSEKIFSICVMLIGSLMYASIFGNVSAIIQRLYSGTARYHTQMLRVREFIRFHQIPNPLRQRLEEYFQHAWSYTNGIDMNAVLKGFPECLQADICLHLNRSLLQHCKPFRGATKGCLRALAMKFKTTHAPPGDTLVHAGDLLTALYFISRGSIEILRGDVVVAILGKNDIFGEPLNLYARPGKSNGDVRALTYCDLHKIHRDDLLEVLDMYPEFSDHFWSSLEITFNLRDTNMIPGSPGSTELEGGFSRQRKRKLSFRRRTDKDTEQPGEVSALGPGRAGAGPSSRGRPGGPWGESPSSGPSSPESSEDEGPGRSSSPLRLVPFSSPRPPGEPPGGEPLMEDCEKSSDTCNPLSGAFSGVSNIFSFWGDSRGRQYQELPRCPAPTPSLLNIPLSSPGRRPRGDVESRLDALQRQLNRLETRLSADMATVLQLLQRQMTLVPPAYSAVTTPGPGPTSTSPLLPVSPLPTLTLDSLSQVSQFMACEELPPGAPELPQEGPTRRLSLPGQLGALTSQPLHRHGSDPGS

The test concerns the target human ether-à-go-go-related gene (hERG) potassium channel (human, UniProt Q12809). Description: primary screen, population patch clamp on CHO cells stably expressing hERG; higher = less effect of the substance.
`CCn1c(=O)cc(OCC(=O)O)c2ccccc21`: the “hERG current change (%, negative = inhibition) at 10uM” value is 10.6%.
As for `COc1ccc(NC(=O)Nc2cccc(Cl)c2Cl)c(OC)n1`, the figure is 3.16%.
As for `O=[N+]([O-])c1ccc2[nH]nc(-c3ccccc3)c2c1`, the figure is 9.26%.
Consider `COc1cc(NC(=O)Cc2ccc(F)cc2)cc(OC)c1OC`, for which the “hERG current change (%, negative = inhibition) at 10uM” value was 16.2%.
Consider `CCOC(=O)Cn1c2c(c(=N)c3c1CCC3)CCC2.Cl`, for which the “hERG current change (%, negative = inhibition) at 10uM” value worked out at 8.34%.
For the molecule `CN(CC(=O)Nc1ccc(Cl)cc1)C(=O)CNC(=O)Cc1cccc2ccccc12`, the “hERG current change (%, negative = inhibition) at 10uM” value was 20.1%.
For `Cc1occc1C(=O)N1CCN(Cc2ccccc2)CC1`, the “hERG current change (%, negative = inhibition) at 10uM” value is on record as -1.16%.
With `O=C(NC1CCSc2ccccc21)c1ccc(Cl)c(S(=O)(=O)N2CCOCC2)c1` (stereo not shown), the “hERG current change (%, negative = inhibition) at 10uM” value is 7.48%.
For `Cc1c(C)n(Cc2ccccc2)c2ncnc(NCCCN(C)C)c12`, the “hERG current change (%, negative = inhibition) at 10uM” value was -28.4%.
Take `O=C(c1ccco1)N1CCN(c2nnc(-c3ccccc3)c3ccccc23)CC1`: the “hERG current change (%, negative = inhibition) at 10uM” value is -75.8%.
As for `CCn1cc(C(=O)NCCCOC)c(=O)c2cc(S(=O)(=O)N3CCC(C)CC3)ccc21`, the figure is -10.3%.
For the molecule `C/C(=N\NC(=O)C1CC1)c1ccccc1O`, the “hERG current change (%, negative = inhibition) at 10uM” value is 0.248%.
Consider `O=C(CCNC(=O)c1ccc([N+](=O)[O-])cc1)Nc1ccc(S(=O)(=O)N2CCOCC2)cc1`, for which the “hERG current change (%, negative = inhibition) at 10uM” value came to 2.67%.
As for `Cc1ccc(C2CN(C)CC2C(=O)c2ccc(F)cc2)cc1` (stereo not shown), the figure is -53.2%; as for `Cc1nc2ncnn2c(Nc2ccc3c(c2)OCO3)c1Cc1ccccc1`, -55.1%.
As to `CCN(CC)CCNCc1cc(Cl)ccc1OCc1ccccc1F.Cl`, the “hERG current change (%, negative = inhibition) at 10uM” value is listed as -72.8%.
`O=C(COc1ccc(Br)cc1CNCCCN1CCOCC1)Nc1ccccc1`: the “hERG current change (%, negative = inhibition) at 10uM” value came out at -47.8%.
Take `O=C(Oc1cccc(-n2cnnn2)c1)c1ccco1`: the “hERG current change (%, negative = inhibition) at 10uM” value is recorded as 6.57%.
For `O=C(Cn1cc2c(n1)CCCCC2)N1CCCCC1`, the “hERG current change (%, negative = inhibition) at 10uM” value is recorded as 2.46%.
Take `CCCCn1c(SCC(=O)N2CCCC2)nc2cc(S(N)(=O)=O)ccc21`: the “hERG current change (%, negative = inhibition) at 10uM” value is listed as 9.3%.
Regarding `CCCCOc1ccc(C(=O)C(CN2CCOCC2)c2ccccc2)cc1` (stereo not shown), the “hERG current change (%, negative = inhibition) at 10uM” value was -1.42%.
As to `O=C(NC(=S)N1CCN(c2ccc([N+](=O)[O-])cc2)CC1)c1ccc(F)cc1`, the “hERG current change (%, negative = inhibition) at 10uM” value is listed as -58.5%.
Consider `COc1ccc(NC(=S)N(CCN(C)C)Cc2cccs2)cc1`, for which the “hERG current change (%, negative = inhibition) at 10uM” value is -33.9%.
For `C/C(=N\NC(=O)C(O)c1ccccc1)c1ccc(Br)s1` (stereo not shown), the “hERG current change (%, negative = inhibition) at 10uM” value is reported as 1.82%.
For `Cc1ccc(NC(=O)CC2SC(=NC3CCCCC3)NC2=O)cc1` (stereo not shown), the “hERG current change (%, negative = inhibition) at 10uM” value turned out to be -9.82%.
Regarding `C=CCn1c(SCC(=O)N2CCOCC2)nc2ccccc2c1=O`, the “hERG current change (%, negative = inhibition) at 10uM” value was -28.4%.
As for `CC(C)CCN(C(=O)Nc1ccc(Cl)cc1)C1CCN(C(C)C)CC1`, the “hERG current change (%, negative = inhibition) at 10uM” value is reported as -72.1%.
As for `COc1ccccc1C(c1nnnn1C(C)(C)C)N1CCCCCC1` (stereo not shown), the figure is -20.9%; as for `Cc1ccc(C(CC(=O)N2CCNCC2)c2ccccc2)c(O)c1C` (stereo not shown), -63.8%.
On to `CCCOc1ccc(C2=CSC3=NCCN23)cc1[N+](=O)[O-]`, for which the “hERG current change (%, negative = inhibition) at 10uM” value was -73.6%.
As for `Cn1ncc([N+](=O)[O-])c1C(=O)N/N=C/c1ccc(F)cc1`, the “hERG current change (%, negative = inhibition) at 10uM” value is -9.05%.
For `Cn1c(SCC(=O)O)nc2sc3c(c2c1=O)CCC3`, the “hERG current change (%, negative = inhibition) at 10uM” value turned out to be 30.3%.
On to `CCOC(=O)C1(C)/C(=N/Nc2cccc(Cl)c2)C(=O)C(=O)N1c1ccccc1` (stereo not shown), for which the “hERG current change (%, negative = inhibition) at 10uM” value was found to be 6.3%.
As for `N#Cc1ccc(CSc2nnc(-c3ccccc3)n2Cc2ccco2)cc1`, the “hERG current change (%, negative = inhibition) at 10uM” value is -26.8%.
Regarding `O=S(=O)(c1ccccc1)C(/C=N\O)/C=C/c1ccccc1` (stereo not shown), the “hERG current change (%, negative = inhibition) at 10uM” value is reported as 4.57%.
To `CC(C)c1cc(C(=O)N/N=C/c2cccnc2)cs1` belongs -31.9%.
Regarding `Cc1cccc(-c2nnc(SCC#N)n2-c2ccccc2)c1`, the “hERG current change (%, negative = inhibition) at 10uM” value is -54.7%.
As for `Cn1c(N2C(=O)CC(Cc3ccccc3)C2=O)nc2ccccc21` (stereo not shown), the figure is -17.6%; as for `CCCN(c1ccccc1C(=O)O)S(=O)(=O)c1ccc2c(c1)n(C)c(=O)n2C`, 19.8%.
On to `CCC(=O)c1ccc(N2CCN(C(=O)c3cc([N+](=O)[O-])ccc3F)CC2)c(F)c1`, for which the “hERG current change (%, negative = inhibition) at 10uM” value is on record as -42.9%.
`Cc1cccc2sc(N(CCCN(C)C)C(=O)c3ccc4ncsc4c3)nc12`: the “hERG current change (%, negative = inhibition) at 10uM” value is given as -45%.
For the molecule `Cc1nn(-c2ccccc2)c(C)c1NC(=O)COC(=O)C1CC(=O)N(CCc2ccccc2)C1` (stereo not shown), the “hERG current change (%, negative = inhibition) at 10uM” value is 9.52%.
Regarding `c1ccc(N2CCN(c3ncnc4scc(-c5cccs5)c34)CC2)cc1`, the “hERG current change (%, negative = inhibition) at 10uM” value is 9.87%.
